The source of these data is publication PMC10726135, “HNF4α isoforms regulate the circadian balance between carbohydrate and lipid metabolism in the liver”.

In all, about 18,000 sequences were measured (“log2 normalized intensity”: median about 0.39, highest 2% from about 6.6 on). This is one part of a sample in which the highest values are shown more often than they occur.

For this assay, the target named is T1, HNF4alpha2 (COS-7 nuclear extract) (Homo sapiens, UniProt P41235 1-474).
T1 sequence: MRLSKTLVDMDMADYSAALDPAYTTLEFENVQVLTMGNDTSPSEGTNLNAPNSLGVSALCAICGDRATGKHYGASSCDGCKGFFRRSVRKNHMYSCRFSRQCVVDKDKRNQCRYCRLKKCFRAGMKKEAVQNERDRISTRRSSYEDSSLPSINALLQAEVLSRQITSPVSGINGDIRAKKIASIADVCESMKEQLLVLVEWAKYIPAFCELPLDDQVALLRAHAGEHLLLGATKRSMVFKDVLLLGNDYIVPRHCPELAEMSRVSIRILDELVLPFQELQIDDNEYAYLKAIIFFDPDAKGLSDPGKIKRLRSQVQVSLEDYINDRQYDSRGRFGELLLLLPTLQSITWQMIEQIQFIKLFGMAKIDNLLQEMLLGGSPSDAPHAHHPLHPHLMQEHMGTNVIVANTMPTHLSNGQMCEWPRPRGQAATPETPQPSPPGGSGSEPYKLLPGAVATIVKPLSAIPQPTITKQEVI
As to the kind of experiment: protein-binding microarray; COS-7 nuclear extract on double-stranded Agilent 4x180k PBM; binding buffer, salt, pH and temperature not given in the material; high values mean tight binding. The settings on record: chain copies: 2; label: 3' end of strand 1 on the slide; dsDNA, one strand shown. The essentials:
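The binding signal is Agilent software's gProcessedSignal after background correction and normalization. Arrays were a custom Agilent SurePrint G3 4x180k design of double-stranded ~60-nt oligonucleotides with ~44,000 test sequences in quadruplicate, probed with nuclear extracts of COS-7 cells transiently expressing a human HNF4α isoform. Scans were made at 2-µm resolution on an Agilent G2565CA scanner.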
For “CTAAGAGATTTGAATATGTACATGGACTTTGCCTAGGGAGATTAGAGTATCGGTCGA”, the binding signal is 6.19 log2 normalized intensity. Take “AGATTACTTCAAGGCTGGAGTTCACTCCCAGCCTAGGGAGATTAGAGTATCGGTCGA”: the binding signal is -0.354 log2 normalized intensity.

As for “AACTCTCAGTTTGGCTCTTATGTCCCTCCTGCCTAGGGAGATTAGAGTATCGGTCGA”, the binding signal is 1.35 log2 normalized intensity. Consider “GGGGCCCCATCGACCTTTGCTCCCGACTCTGCCTAGGGAGATTAGAGTATCGGTCGA”, for which the binding signal was found to be 8.11 log2 normalized intensity. The same measure for “CCTTTGGACTGTGACCCCACCTCTCAGACAGCCTAGGGAGATTAGAGTATCGGTCGA”: 4.83 log2 normalized intensity; for “CTTGGGGTCAAAGTACATCCCCTAAAACATGCCTAGGGAGATTAGAGTATCGGTCGA”: 5.71 log2 normalized intensity.

On to “AGAATATTAGATGATAAGGGTGAAAAGATAGCCTAGGGAGATTAGAGTATCGGTCGA”, for which the binding signal amounted to -0.989 log2 normalized intensity. In the case of “GTCCTTGATAAGCAAGATGACTTTGGTCTAGCCTAGGGAGATTAGAGTATCGGTCGA”, the binding signal came to 1.78 log2 normalized intensity. For “TGTAATAAGGAGTTGTGTGATAAGGAGGGCGCCTAGGGAGATTAGAGTATCGGTCGA”, the binding signal turned out to be 0.534 log2 normalized intensity. For “AAGGTCAGGATCTCAGCCGCGCGGCTTCAGGCCTAGGGAGATTAGAGTATCGGTCGA”, the binding signal is -0.906 log2 normalized intensity. For “GAACATGGACTTTGAACCTCTCTTCTTTTTGCCTAGGGAGATTAGAGTATCGGTCGA”, the binding signal stood at 7.25 log2 normalized intensity.

On to “TGAGCAGGCAGTGTCACAGAAATCATGTAGGCCTAGGGAGATTAGAGTATCGGTCGA”, for which the binding signal is 0.722 log2 normalized intensity.

As to “TAGACTTTGGACCTGGCCTGCGGGGTCAGGGCCTAGGGAGATTAGAGTATCGGTCGA”, the binding signal was 5.39 log2 normalized intensity. Regarding “ACCAGACTACCTCTTTAGGCTGGACTCTGAGCCTAGGGAGATTAGAGTATCGGTCGA”, the binding signal turned out to be 3.96 log2 normalized intensity. Then “ATCTCAAATAGCTGGGTCTCACTCTGACCCGCCTAGGGAGATTAGAGTATCGGTCGA”, with 3.32 log2 normalized intensity; and “GGTGTTAAAATAACGACCTTTGGGCTAAAAGCCTAGGGAGATTAGAGTATCGGTCGA”, with 3.81 log2 normalized intensity. Then “GGACTGTGACCCCACCTCTCAGACAGAGCTGCCTAGGGAGATTAGAGTATCGGTCGA”, with 2.75 log2 normalized intensity. Take “AGCAGTCTGAGTAGGAAAGACTTGCTCATTGCCTAGGGAGATTAGAGTATCGGTCGA”: the binding signal was -0.18 log2 normalized intensity. Then “GACCTGTCTTCCTGGTGACCTTTGTTTGGTGCCTAGGGAGATTAGAGTATCGGTCGA”, with 4.94 log2 normalized intensity. “TACTTTGCTTCCAAGTTATGCAGACCTTTGGCCTAGGGAGATTAGAGTATCGGTCGA”: the binding signal is 2.14 log2 normalized intensity.

Turning to “CTGGAAATGTTTGTAGGGACTTTGACCCCTGCCTAGGGAGATTAGAGTATCGGTCGA”, the binding signal stood at 9.92 log2 normalized intensity.

For the sequence “ACACACACATTGCAGTATGCCCCCCCACCCGCCTAGGGAGATTAGAGTATCGGTCGA”, the binding signal was 6.13 log2 normalized intensity.

Turning to “TAAGCTACTGAAAATGACCTTTGTTCCCTGGCCTAGGGAGATTAGAGTATCGGTCGA”, the binding signal came out at 8.2 log2 normalized intensity. For “CTGAAGAATTTGGACTTTGCACTAAAAGCCGCCTAGGGAGATTAGAGTATCGGTCGA”, the binding signal turned out to be 6.95 log2 normalized intensity. For “TTCACCCCATTTTGTCCCTCCCTGCAGCTGGCCTAGGGAGATTAGAGTATCGGTCGA”, the binding signal was found to be 4.07 log2 normalized intensity. Consider “TCCAGATCAAGGATTTTTTCTTGGACTTTGGCCTAGGGAGATTAGAGTATCGGTCGA”, for which the binding signal was 5.42 log2 normalized intensity. As to “ACACTTGCCCTTTGCCCTCACTGGTAGAAGGCCTAGGGAGATTAGAGTATCGGTCGA”, the binding signal worked out at 5.09 log2 normalized intensity. Consider “TCCAGTGGACATTGGCCCTTTGACCTTTAAGCCTAGGGAGATTAGAGTATCGGTCGA”, for which the binding signal came out at 7.47 log2 normalized intensity. Regarding “CTGACAAGTATCTCGGTCAAACCTTTGACCGCCTAGGGAGATTAGAGTATCGGTCGA”, the binding signal came to 5.77 log2 normalized intensity. On to “AACATGTAATCATTTGGGACAAAGTTCATCGCCTAGGGAGATTAGAGTATCGGTCGA”, for which the binding signal came out at 4.11 log2 normalized intensity. The same measure for “GCCTCTTTATCTCCTCCCCTTGAGACTTTAGCCTAGGGAGATTAGAGTATCGGTCGA”: 2.85 log2 normalized intensity; for “AAAGGGCAAAGGTCAGCTCATTCCCTAGGGGCCTAGGGAGATTAGAGTATCGGTCGA”: 6.27 log2 normalized intensity.

With “TCTAAGACATAACACAGGTGACCTTTGCTCGCCTAGGGAGATTAGAGTATCGGTCGA”, the binding signal was 8.37 log2 normalized intensity. Regarding “ACTGCCTGACCCCAAGTAATAGCCGTTTCTGCCTAGGGAGATTAGAGTATCGGTCGA”, the binding signal is 1.07 log2 normalized intensity. For the sequence “AATCTGAATTAACTCTTTACACAGTTCTGAGCCTAGGGAGATTAGAGTATCGGTCGA”, the binding signal amounted to -0.00196 log2 normalized intensity. As for “TTCGGTGCTGACCTTTGTTCACATTTGTGCGCCTAGGGAGATTAGAGTATCGGTCGA”, the binding signal was 5.06 log2 normalized intensity. The same measure for “TGACAACTGAATGTGACCTTTTGGACCACAGCCTAGGGAGATTAGAGTATCGGTCGA”: 6.82 log2 normalized intensity; for “TGCCTTTGATCAGGGACCTTTGTTCCTTTAGCCTAGGGAGATTAGAGTATCGGTCGA”: 4.43 log2 normalized intensity. On to “CCTTGCCCCACCCCCCACCCCAGAAGTATGGCCTAGGGAGATTAGAGTATCGGTCGA”, for which the binding signal amounted to 6.2 log2 normalized intensity.

On to “TGAGTATCCAAAGGTCAGTGACAAATGTCAGCCTAGGGAGATTAGAGTATCGGTCGA”, for which the binding signal was 3.65 log2 normalized intensity. The same measure for “GAACCTGCCCTCTGTCCCATGGTGTACAAGGCCTAGGGAGATTAGAGTATCGGTCGA”: 1.26 log2 normalized intensity. The same measure for “TTGAGTTTGCTCTGCTACTAACTGCATGACGCCTAGGGAGATTAGAGTATCGGTCGA”: -0.452 log2 normalized intensity; for “TAAGTTTAAGTCCAGAAAAGACCAAAAAGGGCCTAGGGAGATTAGAGTATCGGTCGA”: 0.39 log2 normalized intensity.
